# Of roughly 8,800 targets only a part is listed; those with a hit were picked by preference. About 0.5% of all pairs of compound and target were hits. Values without a mark were called inactive.
# Legend:
# Assay in all cases: log2 fold change, soluble protein after heating vs DMSO (PISA); higher = thermal stabilisation; K562 lysate, 10 uM; active = over 0.2 and 3.5 SD of the protein, either way, in both replicates (recomputed)
# erlotinib = compound: C#Cc1cccc(Nc2ncnc3cc(OCCOC)c(OCCOC)cc23)c1 [erlotinib]
# Method in brief: (§1)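 To prepare the extract, K562 pellets were dounce-homogenised in PBS pH 7.4 with 1 mM MgCl2, giving crude material at 1 mg/mL protein. This was treated with 10 μM compound for 30 min, then heated in aliquots for 3 min over 48°C-58°C before pooling and addition of NP-40 to 0.5% at 4°C. Centrifugation at 21,000xg for 90 min left soluble protein in the supernatant, which TMTpro 16plex LC-MS/MS quantified with equalised channel sums. Results are log-two fold changes in thermal stability compared with solvent controls, from duplicates.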
# [1] = compound: C/C(=N\NC(=O)C1=CC(=CC=C1)S(=O)(=O)N2CCOCC2)/C3=C(C=CC(=C3)Cl)O
# Method in brief: as §1
# [2] = compound: C1=CC(=CC=C1C2=NC3=C(N2)C=C(C=C3)C(=O)N)OC4=CC=C(C=C4)Cl
# Method in brief: as §1
# [3] = compound: C1=CC2=C(C=CC(=C2)/C=C\3/C(=O)NC(=NCC4=CC=CS4)S3)N=C1
# Method in brief: as §1
# [4] = compound: C1=CC2=NC=CN=C2C=C1/C=C/3\C(=O)NC(=O)S3
# Method in brief: as §1
# [5] = compound: C1=CC=C(C=C1)C2=NC(=C(N2)C3=CC=NC=C3)C4=CC(=C(C=C4)Cl)O
# Method in brief: as §1
# [6] = compound: C1=CC=C2C(=C1)C3=NNC4=CC=CC(=C43)C2=O
# Method in brief: as §1
# [7] = compound: C1CCN(C1)C(=O)NC2=CC=CC(=C2)NC3=NC=C(C(=N3)NCCC4=CN=CN4)Br
# Method in brief: as §1
# [8] = compound: C1CN(CCC1(CC2=CC=C(C=C2)Cl)N)C3=NC=NC4=C3C=CN4
# Method in brief: as §1
# IRAK-1-4 Inhibitor I = compound: C1COCCN1CCN2C3=CC=CC=C3N=C2NC(=O)C4=CC(=CC=C4)[N+](=O)[O-] [IRAK-1-4 Inhibitor I]
# Method in brief: as §1
# ibrutinib = compound: C=CC(=O)N1CCC[C@@H](n2nc(-c3ccc(Oc4ccccc4)cc3)c3c(N)ncnc32)C1 [ibrutinib]
# Method in brief: as §1
# [9] = compound: CC(=O)c1cnc2ccc(-c3cc(Cl)c(O)c(Cl)c3)nc2c1N[C@H]1CC[C@H](CN(C)C)CC1
# Method in brief: as §1
# ralimetinib = compound: CC(C)(C)Cn1c(N)nc2ccc(-c3[nH]c(C(C)(C)C)nc3-c3ccc(F)cc3)nc21 [ralimetinib]
# Method in brief: as §1
# [10] = compound: CC(C)(O)CC(=O)NCCn1ccc2ncnc(Nc3ccc(Oc4cccc(C(F)(F)F)c4)c(Cl)c3)c21
# Method in brief: as §1
# [11] = compound: CC(C)C1=C2N=C(C=C(N2N=C1)NCC3=CC=CC=C3)NCCCCCCN
# Method in brief: as §1
# [12] = compound: CC1=C(C(CC(=O)N1)C2=CC=C(C=C2)C(F)(F)F)C(=O)NC3=C(C=C4C(=C3)C=NN4)F
# Method in brief: as §1
# [13] = compound: CC1=C(C2=C(C=C1)C(=O)C3=CC=CC=C3N2CCCN)C
# Method in brief: as §1
# [14] = compound: CC1=C(C=C(C=C1)NC(=O)C2=CC(=CC=C2)C(C)(C)C#N)NC3=CC4=C(C=C3)N=CN(C4=O)C
# Method in brief: as §1
# [15] = compound: CC1=C(C=C(C=C1)NC(=O)C2=CC(=CC=C2)N(C)C)NC(=O)C3=CC=C(C=C3)O
# Method in brief: as §1
# [16] = compound: CC1=CC=C(C=C1)SC2=C3C=C(SC3=CN=C2)C(=O)N
# Method in brief: as §1
# Sequence of UniProt Q9BRQ8 (Q9BRQ8 whole entry, looked up): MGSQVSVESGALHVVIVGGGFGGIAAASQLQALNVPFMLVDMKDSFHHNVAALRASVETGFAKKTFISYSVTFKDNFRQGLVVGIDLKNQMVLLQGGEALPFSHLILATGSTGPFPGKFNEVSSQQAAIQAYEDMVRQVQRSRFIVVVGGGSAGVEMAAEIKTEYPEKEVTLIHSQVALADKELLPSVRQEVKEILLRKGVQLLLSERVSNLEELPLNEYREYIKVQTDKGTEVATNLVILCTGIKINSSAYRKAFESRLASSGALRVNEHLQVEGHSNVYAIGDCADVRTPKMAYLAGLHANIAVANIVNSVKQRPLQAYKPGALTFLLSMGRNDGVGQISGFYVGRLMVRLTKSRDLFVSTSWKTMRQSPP
# Sequence of UniProt Q5JTZ9 (Q5JTZ9 whole entry, looked up): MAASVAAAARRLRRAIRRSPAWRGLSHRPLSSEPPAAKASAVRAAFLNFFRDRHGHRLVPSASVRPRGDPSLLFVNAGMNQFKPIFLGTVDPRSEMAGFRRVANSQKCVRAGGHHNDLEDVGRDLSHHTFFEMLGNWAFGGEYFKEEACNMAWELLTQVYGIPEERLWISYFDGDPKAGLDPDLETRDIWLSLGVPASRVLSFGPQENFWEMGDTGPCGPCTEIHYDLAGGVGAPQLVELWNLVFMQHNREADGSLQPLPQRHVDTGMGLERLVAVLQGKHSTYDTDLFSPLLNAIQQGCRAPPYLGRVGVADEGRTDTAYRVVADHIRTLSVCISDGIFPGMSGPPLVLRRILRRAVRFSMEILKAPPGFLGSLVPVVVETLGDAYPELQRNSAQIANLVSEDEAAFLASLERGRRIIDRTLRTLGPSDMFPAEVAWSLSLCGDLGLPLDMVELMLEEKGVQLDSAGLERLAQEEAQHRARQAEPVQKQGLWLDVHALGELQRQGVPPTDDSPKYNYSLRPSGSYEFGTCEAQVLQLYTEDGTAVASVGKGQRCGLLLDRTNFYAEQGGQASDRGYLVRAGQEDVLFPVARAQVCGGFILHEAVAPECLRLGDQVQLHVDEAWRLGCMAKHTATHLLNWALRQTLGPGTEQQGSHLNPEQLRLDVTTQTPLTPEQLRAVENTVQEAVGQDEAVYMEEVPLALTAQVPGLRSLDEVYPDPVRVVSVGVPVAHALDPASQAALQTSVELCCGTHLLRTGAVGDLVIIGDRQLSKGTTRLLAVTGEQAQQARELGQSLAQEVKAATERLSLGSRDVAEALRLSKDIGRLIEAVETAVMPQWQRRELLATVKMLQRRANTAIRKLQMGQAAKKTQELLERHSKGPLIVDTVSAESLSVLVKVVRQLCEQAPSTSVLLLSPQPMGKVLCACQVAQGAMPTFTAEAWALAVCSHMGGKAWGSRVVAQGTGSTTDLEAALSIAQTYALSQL
# Sequence of UniProt Q92974 (Q92974 whole entry, looked up): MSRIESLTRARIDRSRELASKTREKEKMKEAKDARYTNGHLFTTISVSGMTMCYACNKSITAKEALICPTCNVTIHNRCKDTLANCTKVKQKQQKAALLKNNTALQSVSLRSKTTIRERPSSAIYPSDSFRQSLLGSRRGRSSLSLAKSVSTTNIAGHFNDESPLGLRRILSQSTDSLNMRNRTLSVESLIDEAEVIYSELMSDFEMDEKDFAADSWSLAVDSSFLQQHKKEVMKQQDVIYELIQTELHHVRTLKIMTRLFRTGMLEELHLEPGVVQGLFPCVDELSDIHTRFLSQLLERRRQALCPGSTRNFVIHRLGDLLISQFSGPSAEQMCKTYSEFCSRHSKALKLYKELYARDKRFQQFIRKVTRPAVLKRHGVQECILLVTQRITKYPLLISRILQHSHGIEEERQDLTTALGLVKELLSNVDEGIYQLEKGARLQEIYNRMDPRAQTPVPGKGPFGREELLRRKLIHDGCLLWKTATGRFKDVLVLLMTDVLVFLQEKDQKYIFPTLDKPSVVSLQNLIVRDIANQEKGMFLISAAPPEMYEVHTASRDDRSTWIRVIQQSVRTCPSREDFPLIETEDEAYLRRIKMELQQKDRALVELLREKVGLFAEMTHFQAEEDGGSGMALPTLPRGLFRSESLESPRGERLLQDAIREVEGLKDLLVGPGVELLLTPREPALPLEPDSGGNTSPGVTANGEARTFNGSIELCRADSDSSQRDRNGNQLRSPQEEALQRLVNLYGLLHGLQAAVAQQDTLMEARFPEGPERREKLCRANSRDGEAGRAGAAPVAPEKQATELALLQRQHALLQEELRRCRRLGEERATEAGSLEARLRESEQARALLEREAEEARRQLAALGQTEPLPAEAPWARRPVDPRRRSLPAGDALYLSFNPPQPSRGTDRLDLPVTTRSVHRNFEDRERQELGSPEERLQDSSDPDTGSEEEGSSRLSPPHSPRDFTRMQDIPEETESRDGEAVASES
# Sequence of UniProt P55265 (P55265 whole entry, looked up): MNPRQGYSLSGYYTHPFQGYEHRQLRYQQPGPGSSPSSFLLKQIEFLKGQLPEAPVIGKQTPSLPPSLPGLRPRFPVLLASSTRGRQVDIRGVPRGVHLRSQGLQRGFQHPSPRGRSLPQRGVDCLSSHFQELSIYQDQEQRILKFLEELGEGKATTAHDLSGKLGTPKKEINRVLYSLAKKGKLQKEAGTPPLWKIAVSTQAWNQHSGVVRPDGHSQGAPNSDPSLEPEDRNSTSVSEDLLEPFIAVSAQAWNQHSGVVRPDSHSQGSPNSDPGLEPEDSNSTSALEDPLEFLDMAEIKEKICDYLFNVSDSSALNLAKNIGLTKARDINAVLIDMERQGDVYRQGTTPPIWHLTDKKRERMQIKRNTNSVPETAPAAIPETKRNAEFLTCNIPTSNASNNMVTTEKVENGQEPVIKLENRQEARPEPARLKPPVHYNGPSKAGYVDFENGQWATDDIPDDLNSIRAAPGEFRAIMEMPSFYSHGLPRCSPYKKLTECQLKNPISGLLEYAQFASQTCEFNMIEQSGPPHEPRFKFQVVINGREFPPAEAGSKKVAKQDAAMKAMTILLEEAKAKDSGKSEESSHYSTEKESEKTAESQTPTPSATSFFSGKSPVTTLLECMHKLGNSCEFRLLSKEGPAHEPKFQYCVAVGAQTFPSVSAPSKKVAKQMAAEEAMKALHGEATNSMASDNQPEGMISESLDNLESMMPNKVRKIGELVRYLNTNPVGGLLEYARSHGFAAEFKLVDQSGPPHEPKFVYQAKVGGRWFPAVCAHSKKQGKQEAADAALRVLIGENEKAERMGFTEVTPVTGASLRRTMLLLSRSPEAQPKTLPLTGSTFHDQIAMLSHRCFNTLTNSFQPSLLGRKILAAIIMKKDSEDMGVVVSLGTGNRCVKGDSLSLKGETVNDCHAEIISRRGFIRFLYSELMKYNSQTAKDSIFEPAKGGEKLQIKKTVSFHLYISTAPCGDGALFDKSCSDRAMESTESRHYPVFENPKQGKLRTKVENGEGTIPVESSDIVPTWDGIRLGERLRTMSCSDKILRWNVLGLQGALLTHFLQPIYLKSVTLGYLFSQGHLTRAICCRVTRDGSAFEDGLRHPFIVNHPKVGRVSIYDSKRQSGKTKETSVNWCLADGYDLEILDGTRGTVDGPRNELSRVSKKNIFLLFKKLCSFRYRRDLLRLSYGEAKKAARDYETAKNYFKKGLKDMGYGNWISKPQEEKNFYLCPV
# Sequence of UniProt Q9UNA0 (Q9UNA0 whole entry, looked up): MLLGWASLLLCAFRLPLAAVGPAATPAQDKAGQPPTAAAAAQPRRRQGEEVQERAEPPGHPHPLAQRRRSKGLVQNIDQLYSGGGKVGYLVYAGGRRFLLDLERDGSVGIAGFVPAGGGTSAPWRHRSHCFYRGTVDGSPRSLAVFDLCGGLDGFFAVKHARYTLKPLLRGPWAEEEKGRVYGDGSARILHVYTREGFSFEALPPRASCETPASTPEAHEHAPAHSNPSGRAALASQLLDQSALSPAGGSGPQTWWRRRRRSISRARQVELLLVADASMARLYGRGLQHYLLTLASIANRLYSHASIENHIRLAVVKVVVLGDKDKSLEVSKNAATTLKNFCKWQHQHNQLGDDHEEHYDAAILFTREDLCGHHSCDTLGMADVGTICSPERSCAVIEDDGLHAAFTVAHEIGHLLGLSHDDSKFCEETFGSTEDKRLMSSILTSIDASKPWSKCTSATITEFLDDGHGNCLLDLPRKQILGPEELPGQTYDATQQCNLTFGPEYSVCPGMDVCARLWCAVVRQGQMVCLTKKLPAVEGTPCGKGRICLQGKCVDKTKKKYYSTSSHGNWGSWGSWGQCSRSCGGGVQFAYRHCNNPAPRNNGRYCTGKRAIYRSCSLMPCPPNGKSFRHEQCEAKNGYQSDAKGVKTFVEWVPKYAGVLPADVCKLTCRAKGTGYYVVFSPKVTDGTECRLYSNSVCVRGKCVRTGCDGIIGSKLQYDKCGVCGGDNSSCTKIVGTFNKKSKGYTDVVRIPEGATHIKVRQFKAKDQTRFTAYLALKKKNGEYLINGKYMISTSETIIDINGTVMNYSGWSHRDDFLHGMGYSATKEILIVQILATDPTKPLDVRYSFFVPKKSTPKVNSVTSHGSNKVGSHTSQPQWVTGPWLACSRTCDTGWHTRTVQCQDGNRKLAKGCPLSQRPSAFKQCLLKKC
# Sequence of UniProt Q6P1M9 (Q6P1M9 whole entry, looked up): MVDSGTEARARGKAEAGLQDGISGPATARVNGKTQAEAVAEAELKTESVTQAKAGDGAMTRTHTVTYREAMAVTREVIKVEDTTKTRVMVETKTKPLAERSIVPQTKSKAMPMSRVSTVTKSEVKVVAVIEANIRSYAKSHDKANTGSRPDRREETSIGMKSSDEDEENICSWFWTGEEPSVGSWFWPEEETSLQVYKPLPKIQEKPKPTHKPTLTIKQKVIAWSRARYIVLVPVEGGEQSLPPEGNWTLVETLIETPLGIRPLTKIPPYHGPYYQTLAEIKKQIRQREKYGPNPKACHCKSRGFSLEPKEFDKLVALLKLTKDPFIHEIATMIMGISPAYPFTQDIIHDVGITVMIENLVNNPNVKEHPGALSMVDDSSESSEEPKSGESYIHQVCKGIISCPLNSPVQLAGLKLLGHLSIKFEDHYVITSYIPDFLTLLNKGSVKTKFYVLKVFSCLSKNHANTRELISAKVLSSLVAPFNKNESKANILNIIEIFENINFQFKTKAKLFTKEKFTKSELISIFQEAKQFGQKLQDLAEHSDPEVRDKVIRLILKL
Target,log2 fold change (erlotinib),log2 fold change [1],log2 fold change [2],log2 fold change [3],log2 fold change [4],log2 fold change [5],log2 fold change [6],log2 fold change [7],log2 fold change [8],log2 fold change (IRAK-1-4 Inhibitor I),log2 fold change (ibrutinib),log2 fold change [9],log2 fold change (ralimetinib),log2 fold change [10],log2 fold change [11],log2 fold change [12],log2 fold change [13],log2 fold change [14],log2 fold change [15],log2 fold change [16]
ADAMTS5 (UniProt Q9UNA0),0.027,0.004,0.044,-0.05,-0.046,0.049,-0.001,0.058,0.073,0.123,0.032,-0.057,-0.016,-0.186,-0.011,0.008,-0.067,0.093,-0.031,-0.076
AARS2 (UniProt Q5JTZ9),0.013,-0.047,-0.05,0.004,-0.013,0.005,-0.026,-0.008,0.038,-0.024,0,-0.052,0.025,-0.018,0.029,0.009,0.02,-0.006,0.035,-0.03
ADAR isoform 4 (UniProt P55265),-0.029,-0.114,-0.06,-0.031,0.002,0.001,-0.029,0.002,-0.017,0,0.152,-0.025,0.029,-0.019,-0.03,0.018,0.016,-0.002,0.015,-0.021
ALG8 (UniProt Q9BVK2),0.022,-0.102,-0.082,0.018,0.016,-0.062,-0.001,0.053,0.012,-0.007,0.017,-0.013,0.013,0.036,-0.028,-0.005,0.054,0.027,-0.011,-0.003
ADD1 isoform 3 (UniProt P35611),-0.027,0,0.033,0.011,-0.01,-0.004,0.011,-0.015,-0.014,-0.021,-0.006,-0.009,0,-0.01,-0.005,0.007,-0.038,0.005,-0.009,-0.019
ARL8A (UniProt Q96BM9),-0.223,-0.039,0.176,0.157,0.036,0,-0.041,0.026,0.028,0.091,-0.141,0.119,-0.101,-0.102,0.11,0.135,-0.049,-0.143,-0.022,0
ARHGEF2 (UniProt Q92974),-0.006,-0.041,-0.014,-0.017,0.002,0.039,-0.007,-0.051,-0.018,-0.005,0.028,-0.003,0.043,0.005,0.014,0.008,-0.034,0.047,0.018,0.01
AIFM2 (UniProt Q9BRQ8),-0.094,0,0.224,0.071,-0.117,0.117,0.068,-0.025,0.018,-0.01,-0.016,-0.075,0.028,0.643 (active),0.275,-0.033,-0.161,-0.04,-0.051,0.024
ARMCX5 (UniProt Q6P1M9),-0.08,0.047,-0.004,0.157,0.001,0.03,-0.35 (active),0.075,-0.039,-0.08,0.04,-0.018,0.012,0.013,-0.004,-0.047,0.053,,-0.049,-0.093
